In the library only some 1.1% were active in any assay of this set; here they are far more common.
Y pestis TopoI: Yersinia pestis topoisomerase I inhibitors, primary screen, biochemical, cleavage product accumulation, plate reader, single point; Y. pestis Topo-I cleavage product accumulation; DNA topoisomerase I (Yersinia pestis CO92); activity, % at 10 µM; AID 504884, 2011; 360,000 tested, 0.064% active; in the data active = activity above about 50%, passing the limit was not always enough
Vc quorum ag: inducers of Vibrio cholerae quorum light production without autoinducers, primary screen, BH1578 luxS cqsA deficient, single point; V. cholerae BH1578 lux reporter, luminescence, 6 h; activation, % at 18.7 µM; 350,000 tested, 0.16% active; AID 588436, 2011; in the data active = activation mostly above about 9.7%, no sharp cut-off
CCHF vOTU inh: CCHFV vOTU protease inhibitors, primary screen, biochemical, Pep-AMC substrate, fluorescence. Crimean-Congo hemorrhagic fever virus L polyprotein viral ovarian tumor (vOTU) protease …. inhibition, % at 11.5 µM. 370,000 tested, 0.55% active; in the data active = inhibition above about 30%
PrPC TRFRET: inhibitors of human cell surface prion protein PrPC, primary screen, cell-based, TR-FRET; 370,000 tested, 0.43% active; inhibition, % at 13.8 µM; TR-FRET read-out; AID 720596, 2013; in the data active = inhibition above about 24%
PrPC TRFRET cf: confirmation of inhibitors of cell surface human prion protein, confirmation, cell-based, TR-FRET; inhibition, % at 13.8 µM; cell surface PrPC level; shares compounds with PrPC TRFRET; 1,500 tested, 65% active; in the data active = inhibition above about 25%
LD9 tox: cytotoxicity in LD9 cells, cytotoxicity control for cell surface PrPc inhibitor project, cell-based, luminescence, high throughput | shares compounds with PrPC TRFRET | luminescence viability | inhibition, % at 13.8 µM | 1,500 tested, 29% active; in the data active = inhibition above about 9.5%
Hits are given with their value; . = inactive; / = no result shown.

SMILES	Y pestis TopoI	Vc quorum ag	CCHF vOTU inh	PrPC TRFRET	PrPC TRFRET cf	LD9 tox
CC(=O)Nc1ccc(S(=O)(=O)NCc2ccc3c(c2)cc(C)n3C)cc1	.	.	.	35	.	.
C=CCC[C@H](Cc1ccc(F)cc1)C(=O)OC[C@@H](C)NC(=O)[C@H](CC=C)CC(=O)N(CCO)Cc1ccccc1	.	.	.	.	/	/
COC(=O)NNC(=O)COc1ccc2ccccc2c1Br	.	.	.	34.4	49.1	.
N=C1C(c2nc3ccccc3s2)=C(O)CN1NC(=O)c1c[nH]c2ccccc12	.	.	.	26	34	.
CN(C)S(=O)(=O)c1ccc(N2CCCC2)c(C(=O)Nc2nccs2)c1	.	.	.	52	54	.
CCc1cccc(NC(=O)c2cc(S(=O)(=O)N(C)C)ccc2N2CCCC2)c1	.	.	.	30	36	.
C=CCc1cccc2cc(NC(C)=O)c(=O)oc12	.	.	.	.	/	/
CCO[C@H]1OC(C(=O)NCc2nc3ccccc3[nH]2)=C[C@@H](C2CCCCC2)[C@@H]1CCCO	.	.	.	44	25	.
COC(=O)N1C2CCCCC2=NN(c2ccccc2)N1C(=O)OC (stereo not drawn)	/	/	.	28.9	.	.
CCCC(=O)NCc1ccc2c(c1)cc(C)n2C	.	.	.	.	/	/
CC(NC1CCCCC1)C(O)C12CC3CC(CC(C3)C1)C2 (stereo not drawn)	.	.	.	36	28	.
O=C(Nc1ccccc1N1CCN(c2ccc(F)cc2)CC1)C1CCCCC1	.	.	.	.	/	/
NS(=O)(=O)c1ccc(CCNC(=O)CCCCCn2c(=S)[nH]c3ccc(Br)cc3c2=O)cc1	.	.	.	24.9	37.0	.
Cc1cc(NC(=O)COc2ccc3ccccc3c2Br)no1	.	.	.	80.5	101.0	.
CC1(C)CC(=O)C2=C(C1)OC(N)=C(C#N)C21CCN(Cc2ccccc2)CC1	.	.	.	.	/	/
CC(=O)O[C@@]12CO[C@@H]1C[C@@H](O)[C@@]1(C)C(=O)[C@H](O)C3=C(C)[C@@H](OC(=O)[C@H](O)[C@@H](NC(=O)c4ccccc4)c4ccccc4)C[C@@](O)([C@@H](OC(=O)c4ccccc4)C12)C3(C)C (stereo partly drawn)	.	.	.	.	/	/
O=C(CCN1C(=O)C2(OCCO2)c2ccccc21)c1ccccc1	.	.	.	.	/	/
Cc1cc(Br)cn2c(Cc3ccccc3)c(-c3ccco3)nc12	/	/	.	35	50	.
O=C(c1ccco1)[C@@H]1[C@@H]2C(=O)N(c3ccc(F)cc3)C(=O)[C@@H]2[C@H]2C=Cc3ccccc3N21	.	.	.	.	/	/
Clc1ccc(N/N=C/c2cccnc2)cc1	.	.	.	25.0	.	.
Cc1nn(C(C)C(=O)O)c(=O)c2c1sc1ccccc12 (stereo not drawn)	.	.	.	45.3	59.6	.
CC(=O)N1CCN(c2ccc(NC(=O)c3ccc([N+](=O)[O-])cc3Cl)cc2)CC1	.	.	.	.	/	/
CC(C)c1ccc(NC(=O)C2C3C=CC4(O3)C2C(=O)N(CCCN2CCCCC2)C4C(=O)NC2CCCCC2)cc1 (stereo not drawn)	.	.	.	.	/	/
C=C(C)c1cccc(C(C)(C)NC(=O)Nc2ccccc2OCC)c1	.	.	.	.	/	/
Cc1ccc(Cc2c(-c3ccco3)nc3ccc(Br)cn23)cc1	/	/	.	34	57	.
C=CCNc1nc(C(=O)OCC(=O)c2ccc(C)c([N+](=O)[O-])c2)cs1	.	/	.	.	/	/
Oc1cc2c(cc1O)C1c3ccc(O)c(O)c3OCC1(O)C2 (stereo not drawn)	.	.	.	42	55	.
CCOC(=O)C1(CCc2ccccc2)CCN(C(=O)c2cccc(C)n2)CC1	.	.	.	.	/	/
Cc1ccc(S(=O)(=O)N2CCOCC2)s1	.	.	.	.	/	/

Screening results (PubChem BioAssay)
